Results filed as inconclusive are left out. Active and inactive are the calls of the source. Calls follow the shape of the dose curve; as a rule, active = well fitted inhibition curve with a large enough effect in the polarisation, with a control signal flat (not every such curve was filed as active); inconclusive = small, poorly fitted or top-dose-only effect, or effect the other way, or a change in a side signal; inactive = no such curve, though single readings can be large or run the other way; the % refers to the polarisation.
Test: Confirmation of Inhibitors Targeting the Menin-MLL Interaction in MLL Related Leukemias: Competition With Texas Red Labeled MLL-derived Mutant Peptide
Conditions: fluorescence polarization, Texas Red MLL peptide displacement; series mostly up to 94.6 µM
In short: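 Hits from the primary screen were retested: compounds were incubated 1 hr at ambient with 200 nM menin, 50 nM Texas Red mutant peptide and 25 nM fluorescein wild-type peptide (Tris pH 7.5, BSA-supplemented buffer), then fluorescence polarization was read.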
Potency is read from the fitted curve at half-maximal effect.

Potency, inactive:
COc1ccc(CNC(=O)C(c2ccc(O)cc2)N(Cc2ccco2)C(=O)c2snc(C(N)=O)c2N)cc1 (stereo not drawn)
Cc1c(F)cccc1NS(=O)(=O)c1ccc2c(c1)c(C)cc(=O)n2C
N=c1oc2ccccc2cc1-c1nc(-c2ccc(Cl)cc2)cs1
COc1ccccc1CNCC(=O)Nc1ccc(C#N)cc1
NC(=O)c1ccc(NC(=O)c2cncn2-c2ccccc2)cc1
CCCc1cc(=O)oc2c3c(c(Cl)cc12)OCN(CCCO)C3
CCN1C(=O)c2ccccc2S(=O)(=O)c2ccc(C(=O)NCCCN(CC(C)C)CC(C)C)cc21
CCOC(=O)Cn1c2ccccc2n2nc(CCC(=O)O)c(=O)nc12
CC(=O)c1c(O)cc(O)cc1CC(=O)O
COc1cccc(OC)c1NC(=O)CN1CCN(C)CC1
O=C1CCNc2c(Cl)cc(Cl)cc21
COc1ccc(C)cc1N(C(=O)c1snc(C(N)=O)c1N)C(C(=O)NC1CCCC1)c1ccc(F)cc1 (stereo not drawn)
O=S(=O)(Nc1cccc(-c2cn3cccnc3n2)c1)c1ccccc1
N#Cc1ccc(Cl)cc1NC(=O)CNCc1cccs1

Potency, active:
Cc1sc2ncnc(NC3CCN(Cc4ccccc4)CC3)c2c1C 28.2 µM
CCOc1cc(CNCCc2ccc(S(N)(=O)=O)cc2)ccc1OCc1ccccc1 70.8 µM
NC(=NCCCCCCN=C(N)/N=C(\N)Nc1ccc(Cl)cc1)/N=C(\N)Nc1ccc(Cl)cc1 70.8 µM
CCC[n+]1c2ccccc2cc2ccccc21 31.7 µM

Source: PubChem BioAssay AID2782 (National Center for Advancing Translational Sciences (NCATS), 2010)
